49 compounds from publication PMC13083723 (Patterns, 2026) can be followed below.

About 190 (3.5%) of roughly 5,400 compounds showed an effect of 50% or more. Only a selection was taken, and strong results are over-represented in it overall. Positions of bridges follow the written chain, without caps; N, C: chain ends. Non-standard residues stand in square brackets, D forms with d. Residues, ends and D or L forms follow the SMILES beside them. *: point of attachment. Heptanoyl(5-Me) = CCC(C)CCCC(=O)*; Dab = NCC[C@H](N)C(=O)O

For the assay, the system named is Vero-E6. As to the kind of experiment: primary screen, phospholipidosis by LipidTOX staining; higher = more effect of the substance. To be noted: 10 µM. Summed up: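 Drug-induced phospholipidosis detected with HCS LipidTOX Red reagent in Vero-E6 cells. Compounds tested at 10 μM, with amiodarone (10 μM) as positive control and DMSO (0.1 v/v %) as vehicle.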
Consider `CCC(C)CCCC(=O)N[C@@H](CCN)C(=O)N[C@H](C(=O)N[C@@H](CCN)C(=O)N[C@H]1CCNC(=O)[C@H]([C@@H](C)O)NC(=O)[C@H](CCN)NC(=O)[C@H](CCN)NC(=O)[C@H](CC(C)C)NC(=O)[C@@H](CC(C)C)NC(=O)[C@H](CCN)NC1=O)[C@@H](C)O` (stereo partly drawn) [R4A_0005175_001 / SPE_A18924964] ({Heptanoyl(5-Me)}-[Dab]T[Dab][Dab][Dab][dL]L[Dab][Dab]T; lactam 4-C), for which the result_ITMP is on record as -1.3%.

In the case of `CCN[C@@H](C)Cc1cccc(C(F)(F)F)c1`, the result_ITMP worked out at 3.76%.

On to `CCN(CC)CCO[C@H]1CC[C@@]2(C)C(=CC[C@@H]3[C@@H]2CC[C@]2(C)C(=O)CC[C@@H]32)C1`, for which the result_ITMP was found to be 61%.

Turning to `Cc1onc(O)c1CC(N)C(=O)O` (racemic) [R4A_0004356_001 / SPE_A34716233], the result_ITMP was 0.42%. As for `CCCn1c(=O)c2nc(C3CCCC3)[nH]c2n(CCC)c1=O`, the figure is 9.14%. Under `CCCCOc1ccc(C(=O)Nc2ccc(F)cc2F)cc1` stands -8.12%; under `O=[N+]([O-])O[C@@H]1CO[C@H]2[C@@H]1OC[C@@H]2O`, -9.17%; under `CN(C)CCCOc1nn(Cc2ccccc2)c2ccccc12`, 51.2%.

Regarding `CC1(C)[C@@H]2C[C@@H](O)[C@@](C)(O)[C@H]1C2`, the result_ITMP is given as -10.7%. Regarding `O=C(NCCCN1CCCCCC1)C(c1ccccc1)C1CCCCC1` (stereo not shown), the result_ITMP is listed as 36.5%. As for `NCCC(O)(P(=O)([O-])O)P(=O)([O-])O`, the figure is -8.19%. As for `CC[C@H](/C=C/[C@@H](C)[C@H]1CC[C@H]2[C@@H]3CC=C4C[C@@H](O)CC[C@]4(C)[C@H]3CC[C@]12C)C(C)C`, the figure is -2.7%; as for `C[C@H]1O[C@@H](O[C@H]2CC[C@@]3(C)[C@H](CC[C@@H]4[C@@H]3C[C@@H](O)[C@]3(C)[C@@H](C5=CC(=O)OC5)CC[C@]43O)C2)C[C@H](O)[C@@H]1O[C@H]1C[C@H](O)[C@H](O[C@H]2C[C@H](O)[C@H](O[C@@H]3O[C@H](CO)[C@@H](O)[C@H](O)[C@H]3O)[C@@H](C)O2)[C@@H](C)O1`, -9.7%; as for `C[N@+]12CCCC[C@@H]1CCC(=C(c1cccs1)c1cccs1)C2` (racemic), -3.77%. With `C(=C\c1ccccc1)/CN1CCN(CCOC(c2ccccc2)c2ccccc2)CC1`, the result_ITMP turned out to be 7.08%. `Fc1ccc(C(OCCN2CCN(CCCc3ccccc3)CC2)c2ccc(F)cc2)cc1`: the result_ITMP is given as 24.8%. As for `C[C@H](NC(=O)[C@@H](Cc1c[nH]c2ccccc12)NC(=O)[C@@H](N)Cc1cnc[nH]1)C(=O)N[C@@H](Cc1c[nH]c2ccccc12)C(=O)N[C@H](Cc1ccccc1)C(=O)N[C@@H](CCCCN)C(N)=O` (H-H[dW]AW[dF]K-NH2), the figure is -2.53%. As for `CN[C@H](CC(C)C)C(=O)NC1C(=O)N[C@@H](CC(N)=O)C(=O)N[C@H]2C(=O)NC3C(=O)N[C@H](C(=O)N[C@@H](C(=O)O)c4cc(O)cc(O)c4-c4cc3ccc4O)[C@H](O)c3ccc(c(Cl)c3)Oc3cc2cc(c3O[C@@H]2OC(CO)[C@@H](O)[C@H](O)[C@H]2O[C@H]2C[C@](C)(N)[C@H](O)[C@H](C)O2)Oc2ccc(cc2Cl)[C@H]1O` (stereo partly shown), the figure is -7.09%; as for `CC(=O)O[C@H]1CC[C@@]2(C)C(=CCC3C2CC[C@]2(C)C(=O)CCC32)C1` (stereo partly shown), 0.97%. Turning to `CCN(CC)CCCCN1c2ccccc2Oc2ccc(Cl)cc21`, the result_ITMP came out at 69.7%. Under `CCn1c2ccccc2c2cc(CNC)ccc21` stands 73.3%; under `COC(=O)N[C@H](C(=O)N1CCC[C@H]1c1ncc(-c2ccc3c(c2)O[C@@H](c2ccccc2)n2c-3cc3cc(-c4cnc([C@@H]5CCCN5C(=O)[C@@H](NC(=O)OC)C(C)C)[nH]4)ccc32)[nH]1)C(C)C`, 3.24%. For `O=C(Nc1ccccc1)OCC(CN1CCCCC1)OC(=O)Nc1ccccc1` (stereo not shown), the result_ITMP was found to be 54.4%. Under `CN1C2CC[C@@H]1C[C@@H](OC(=O)[C@H](CO)c1ccccc1)C2` stands -4.79%; under `C[N+]1([O-])[C@@H]2C[C@@H](OC(=O)[C@H](CO)c3ccccc3)C[C@H]1[C@@H]1O[C@@H]12` (stereo partly shown), -4.04%. Regarding `COc1cc2c(NC3CCN(C(C)C)CC3)nc(N3CCC(F)(F)CC3)nc2cc1OCCCN1CCCC1`, the result_ITMP is reported as 8.94%.

Take `COc1cc(C(=O)N2CCC(N3CCN(C)CC3)CC2)ccc1Nc1ncc2c(n1)N(C)c1ccccc1C(=O)N2C`: the result_ITMP is recorded as 37.9%. As for `CCCCCCCCCCCCCCCC(=O)OCCC1CCN(CCCN2c3ccccc3Sc3ccc(S(=O)(=O)N(C)C)cc32)CC1`, the figure is -5.2%. Under `C[C@H](CCC(=O)O)[C@H]1CC[C@H]2[C@@H]3CC[C@@H]4C[C@H](O)CC[C@]4(C)[C@H]3C[C@H](O)[C@]12C` stands 0.11%.

In the case of `O=C([O-])[C@H](O)[C@@H](O)[C@H](O)[C@H](O)C(O)CO` (stereo partly shown), the result_ITMP is recorded as -2.51%. Under `C[N+](C)(C)CCOP(=O)([O-])OP(=O)([O-])OC[C@H]1O[C@@H](n2ccc(N)nc2=O)[C@H](O)[C@@H]1O` stands 10.2%. Under `CCCCOc1ccc(C(=O)CCN2CCCCC2)cc1` stands 4.72%; under `CC(CN(C)C)CN1c2ccccc2CCc2ccccc21` (stereo not shown), 34.6%; under `Cc1ccccc1N(C)C(=O)c1ccc(S(=O)c2nccs2)c([N+](=O)[O-])c1` (stereo not shown), 70.1%. As for `COc1cc2c3cc1Oc1cc(ccc1O)C[C@@H]1c4c(cc(OC)c(O)c4Oc4ccc(cc4)C[C@@H]3N(C)CC2)CC[N+]1(C)C`, the figure is -3.39%. Consider `C=C1C(=O)O[C@@H]2[C@H]3C(C)=CC[C@@]34O[C@@]4(C)CC[C@@H]12`, for which the result_ITMP is listed as 2.15%. Under `COc1cccc(C(=O)CCN[C@@H](C)[C@H](O)c2ccccc2)c1` stands 1.52%; under `CN1[C@@H]2CC[C@H]1C[C@@H](OC(=O)C(O)c1ccccc1)C2` (stereo partly shown), -3.26%; under `CC(=O)O[C@H]1CC[C@@]2(C)C(=CC(=O)[C@@H]3[C@@H]2CC[C@]2(C)C(=O)CC[C@@H]32)C1`, -7.66%. Under `Cn1cc(C2=C(c3cn(CCCSC(=N)N)c4ccccc34)C(=O)NC2=O)c2ccccc21` stands 15.8%; under `c1cc(Nc2cc(C3CC3)n[nH]2)nc(Nc2ccc3nc[nH]c3c2)n1`, -1.4%. As for `COc1cc2c(Nc3ccc(Br)cc3F)ncnc2cc1OCC1CCN(C)CC1`, the figure is 105%. Take `CNCC/C=C/c1cccnc1`: the result_ITMP is listed as -4.64%. As for `O=C([O-])CCC(=O)OC[C@H](NC(=O)C(Cl)Cl)C(O)c1ccc([N+](=O)[O-])cc1` (stereo partly shown), the figure is 1.81%. Under `Cc1cccc(C)c1NC(=O)CN1CCN(CCCC(c2ccc(F)cc2)c2ccc(F)cc2)CC1` stands 52.6%. Under `COc1ccc(F)c(F)c1C(=O)c1cnc(NC2CCN(S(C)(=O)=O)CC2)nc1N` stands 16.3%. As for `C=C[C@@]1(C)CC(=O)[C@]2(O)[C@@]3(C)[C@@H](O)CCC(C)(C)[C@@H]3[C@H](O)[C@H](OC(C)=O)[C@@]2(C)O1`, the result_ITMP turned out to be -2.23%. As for `O=C(O)c1ccccc1C(=O)Nc1ccc(-c2ccccc2)cc1`, the result_ITMP came out at -1.06%.

As to `Nc1nc(=O)c2c([nH]1)NCC(CNc1ccc(C(=O)N[C@@H](CCC(=O)[O-])C(=O)[O-])cc1)N2C=O` (stereo partly shown), the result_ITMP is listed as -2.25%.
